Test results published in PubChem BioAssay AID1851 (National Center for Advancing Translational Sciences (NCATS), 2009).
The whole screen tested about 16,000 compounds, of which about 5,700 (36%) were called active. Inconclusive results (about 24%) are left out. Calls follow the shape of the dose curve; as a rule, active = well fitted curve in the direction sought with a large enough effect; inconclusive = small, poorly fitted or top-dose-only effect, or effect the other way; inactive = no such curve, though single readings can be large or run the other way. The list shows a part of the results.

biological target: Cytochrome P450 1A2 (Homo sapiens) (UniProt P05177); test: Cytochrome panel assay with activity outcomes; conditions: recombinant CYP, pro-luciferin dealkylation, luminescence, p450-cyp1a2; series mostly up to 57.1 µM
Sequence (P05177 whole entry, looked up): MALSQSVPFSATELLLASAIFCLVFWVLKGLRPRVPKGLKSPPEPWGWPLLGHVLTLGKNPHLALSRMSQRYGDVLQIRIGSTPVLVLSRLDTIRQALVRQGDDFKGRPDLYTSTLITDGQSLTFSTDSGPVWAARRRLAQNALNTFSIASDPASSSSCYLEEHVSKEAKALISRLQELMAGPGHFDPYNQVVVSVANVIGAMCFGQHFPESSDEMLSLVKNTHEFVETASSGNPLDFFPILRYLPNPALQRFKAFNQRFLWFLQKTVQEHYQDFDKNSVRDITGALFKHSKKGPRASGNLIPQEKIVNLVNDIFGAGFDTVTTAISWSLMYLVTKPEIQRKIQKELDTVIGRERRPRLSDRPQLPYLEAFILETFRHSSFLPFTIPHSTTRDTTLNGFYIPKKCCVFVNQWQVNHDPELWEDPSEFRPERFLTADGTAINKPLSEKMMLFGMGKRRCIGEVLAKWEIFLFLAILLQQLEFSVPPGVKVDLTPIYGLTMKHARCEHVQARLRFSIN
% is scaled to controls: 0 for no effect and ±100 for the full control effect.

AC50, inactive:
C[C@@H]1C[C@H]2[C@H]3C[C@@H](F)C4=CC(=O)C=C[C@]4(C)[C@@]3(Cl)[C@@H](O)C[C@@]2(C)[C@@H]1C(=O)COC(=O)C(C)(C)C, CC(C)NC(=O)N1CCC2(CC1)CCN(C(=O)c1cnccn1)CC2, CC(=O)N1CCC2(CC1)CCN(c1ccccn1)CC2, CCN1CCN(C(=O)C2c3cc(OC)c(OC)cc3C(=O)N3CCc4ccccc4C23)CC1 (stereo not drawn), CCC(=O)NC(=S)Nc1ccc(S(=O)(=O)NC(C)=O)cc1, CC(=O)N(CC(O)CN(C(C)=O)c1c(I)c(C(=O)NC[C@@H](O)CO)c(I)c(C(=O)NC[C@@H](O)CO)c1I)c1c(I)c(C(=O)NC[C@@H](O)CO)c(I)c(C(=O)NC[C@@H](O)CO)c1I, CC(C)NC(=O)N1CCC2(CC1)CCN(C(=O)c1ccncc1)CC2, CCC/C=C(\CCC)C(NC(=O)c1ccc(C(=O)OC)cc1)c1ccc(C(=O)OC)cc1 (stereo not drawn), CCN(CC)S(=O)(=O)c1ccc2c(c1)nc(SCC(=O)N1CCOCC1)n2-c1ccccc1OC, Cc1nn(S(=O)(=O)c2cccs2)c(C)c1Sc1ccc([N+](=O)[O-])cc1, O=C(NC(C(=O)c1ccccc1)n1cnccc1=O)c1ccccc1 (stereo not drawn), COc1ccc(N2CCN(Cc3nc4c(c(=O)n(C)c(=O)n4C)n3CC(C)=O)CC2)cc1, COc1ccc(NC(=O)N2CC[C@@]3(CCCN(C(=O)c4cccn4C)C3)C2)cc1, Cc1cccc(C)c1NC(=O)CCN1C(=O)C2C3CCC(C3)C2C1=O (stereo not drawn), COc1ccc(OC)c(C(=O)CN2C(=O)NC(C)(c3ccccc3)C2=O)c1 (stereo not drawn), O=C(c1cnccn1)N1CCC2(CC1)CN(Cc1nccs1)C2, COC(=O)Cn1c(CN(Cc2ccccc2)Cc2ccccc2)nc2c1c(=O)[nH]c(=O)n2C, CCn1ccc(C(=O)NC2C(=O)N3C(C(=O)O)=C(C)CSC23)n1 (stereo not drawn), O=C(N/C(=C\c1cccs1)C(=O)N1CCCCCC1)c1ccccc1, O=C(c1ccncc1)N1CCC2(CC1)CN(c1ccccc1)C2, COc1ccc(N2C(=O)CCC(C(=O)Nc3ccccn3)C2c2ccc(OC)c(OC)c2)cc1 (stereo not drawn), COc1ccc(COC2OC[C@]3(C)[C@H]4C5=C(CN3C(=O)OC(C)(C)C)[C@H](C)C(CO)C(CO)C5CC[C@@H]24)cc1 (stereo partly drawn), CC(N)=NCc1cccc(CN)c1, O=C(NC(=S)NNC(=O)c1cccs1)c1ccco1, CC(C)NC(=O)N1CCCC2(CCN(C(=O)c3csnn3)CC2)C1, Oc1cc2c(cc1O)[C@H](c1ccccc1)CNCC2, CCCCCCCCCCCCCCC/C=C\[C@H](O)[C@@H](NC(=O)CCCCCCCCCCCCC)OC (tested in a mixture with another compound), C[C@@]12CCC(=O)C=C1CC[C@H]1[C@H]3CC[C@](O)(C(=O)CO)[C@]3(C)CC(=O)[C@@H]12, CC(C)C[C@H]1C(=O)N2CCC[C@@H]2[C@]2(O)O[C@](NC(=O)[C@H]3C=C4c5cccc6[nH]c(Br)c(c56)C[C@H]4N(C)C3)(C(C)C)C(=O)N12, Cc1ccc(Sc2cc(Cl)nc(N)n2)cc1, O=C(c1cc(C(F)(F)F)cc(C(F)(F)F)c1)N1CCC2(CC1)CN(c1ccccn1)C2, S=C(NCc1ccco1)N1CCN(C(c2ccccc2)c2ccccc2)CC1, OCCN1CCOCCOCCN(CCO)CCN(CCO)CC1, CCC[C@H]1C[C@H](C(=O)N[C@H]([C@@H]2O[C@H](SC)[C@@H](O)[C@H](O)[C@@H]2O)[C@H](C)O)N(C)C1, Cc1ccc(Cl)cc1N1CCN(S(=O)(=O)c2ccc3c(c2)OCCO3)CC1

AC50, active:
Cn1cc(-c2nc3cncnc3n(CCN)c2=O)c2ccccc21 6310 nM, COCCn1c(=O)c(-c2cn(C)c3ccccc23)nc2cncnc21 398 nM, COCCn1c(=O)c(-c2cn(C)c3ccccc23)nc2cnc(OCc3ccccc3)nc21 5010 nM, COc1cccc(Cn2c(=O)c(-c3cn(C)c4ccccc34)nc3cncnc32)c1 1000 nM, COc1ccccc1CCn1c(=O)c(-c2cn(C)c3ccccc23)nc2cncnc21 1260 nM, CCCC(=O)Nc1nc(C(=O)OCC)cs1 15800 nM, COc1cc(OC)c2c(c1)C(=O)c1cc(OC)cc(OC)c1C2=O 2000 nM, O=C(CSc1ccc(Cl)cc1)Nc1cccc(NC(=O)c2ccco2)c1 2000 nM, CC(=O)c1ccc(-n2nnnc2SCC(=O)Nc2cccc(NC(=O)c3ccco3)c2)cc1 501 nM, Cn1c(=O)n(-c2ccc(Cl)cc2)c(=O)c2c3c(sc21)COC(C)(C)C3 14100 nM, O=C(C/C=N/OCc1ccc(Cl)cc1Cl)c1ccc(Cl)cc1 2820 nM, O=C(C/C=N/OCc1ccc(F)cc1Cl)c1cnc(-c2ccccc2)s1 1780 nM, O=C(Nc1cccc(F)c1)/C(=C\c1ccco1)NC(=O)c1cccs1 4470 nM, CCCCCC/C(C)=C1/SC(=S)NC1=O 2510 nM, c1ccc(Oc2cc(-c3ccccc3)ncn2)cc1 2820 nM, COc1cc(/C=N/NC(=O)c2cccnc2)ccc1OC(=O)c1ccco1 12600 nM, COc1cccc(C2=CC(c3ccccc3)n3nnnc3N2)c1 (stereo not drawn) 1120 nM, Cc1cc(C)c(/C=C2/C(=O)Nc3ccccc32)[nH]1 794 nM, CN(C)c1ccc(/C=C2/C(=O)Nc3ccccc32)cc1 100 nM, c1ccc(C[n+]2cccc(-c3cc4ccccc4[nH]3)c2)cc1 1260 nM, COc1ccc(C(=O)/C=C2/c3ccccc3CC(C)(C)N2C)cc1 15800 nM, N#CCCSC(=S)[C@H]1CCCC1=N 3160 nM, N=C1CCC[C@@H]1C(=S)SCCC(N)=O 3160 nM, CCN1C(=O)C(O)(CC(=O)/C=C/C=C/c2ccccc2)c2ccccc21 (stereo not drawn) 10000 nM, CCCN1C(=O)C(NC(C)=O)c2cc(OC)ccc21 (stereo not drawn) 7080 nM, CN(C)c1ccc(-c2ccc3ncnc(NC4CC4)c3c2)cc1 200 nM, c1nc(NC2CC2)c2cc(-c3ccoc3)ccc2n1 794 nM, c1nc(NC2CCNCC2)c2cc(-c3ccc4c(c3)OCO4)ccc2n1 12600 nM, c1nc(NC2CCNCC2)c2cc(-c3ccoc3)ccc2n1 25100 nM, O=C(N/N=C/c1c[nH]c2ccc(Br)cc12)c1ccn(Cc2ccc(Cl)cc2)n1 3160 nM, O=C(N/N=C/c1c[nH]c2ccccc12)c1ccn(Cc2ccc(Cl)cc2Cl)n1 708 nM, O=C(NC1CCCC1)c1cccnc1N1CCCCCC1 15800 nM, N#C/C(=C/c1cccc(C(F)(F)F)c1)c1nc(CCN2C(=O)c3ccccc3C2=O)cs1 12600 nM, Fc1ccc(C2CC(c3ccco3)=NN2c2ccccc2)cc1 (stereo not drawn) 1120 nM, c1nc(NCCN2CCOCC2)c2cc(-c3ccoc3)ccc2n1 12600 nM, c1nc(NCCN2CCOCC2)c2cc(-c3ccc4c(c3)OCO4)ccc2n1 2510 nM, Cc1noc(C)c1-c1ccc2ncnc(NCCN3CCOCC3)c2c1 15800 nM, CC(=O)NCCNc1ncnc2ccc(-c3c(C)noc3C)cc12 15800 nM, c1cncc(-c2ccc3ncnc(NCCN4CCOCC4)c3c2)c1 1000 nM, COc1ccc(CNc2ncnc3ccc(-c4cccc(C#N)c4)cc23)c(OC)c1 3160 nM, COc1ccccc1CNc1ncnc2ccc(-c3cccc(C#N)c3)cc12 251 nM, O=C(Nc1cccc(Cl)c1Cl)c1snnc1-c1ccccc1 1260 nM, CN(C)S(=O)(=O)c1ccc2c(c1)/C(=C/c1cc3c([nH]1)CCCC3)C(=O)N2 316 nM, Cc1ccc(S(=O)(=O)Nc2ccc(=O)n(Cc3ccc(Cl)c(Cl)c3)c2)cc1 25100 nM, CCCn1c(-c2cccs2)nc2nc3ccccc3nc21 1780 nM, Cc1ccc(NC(=O)Cn2nc([N+](=O)[O-])c(Br)c2C)cc1C 12600 nM, Cc1cc(C)c(S(C)(=O)=O)c(Oc2ccc(C(C)(C)C)cc2)n1 4470 nM, Cc1cc(C)c(S(C)(=O)=O)c(Oc2ccc(F)cc2)n1 10000 nM, COc1ccc(CNc2nc(-c3ccccc3CN(C)C)nc3ccccc23)c(OC)c1 10000 nM, COc1ccccc1CNc1nc(-c2ccccc2CN(C)C)nc2ccccc12 794 nM

activity, negative = inhibition, inactive:
C=CC[C@@H]1C=C[C@H](O/N=C2\c3cc(OC)ccc3O[C@H](c3cccc(OC)c3)[C@H]2O)[C@H](CO)O1 -7.04% [at 11.4 µM], O=c1[nH]c(=S)c2[nH]c(=O)n(-c3ccccc3)c2[nH]1 -1.84% [at 11.4 µM], Cc1cc(Cc2cc(C)cc(C(C)(C)C)c2O)c(O)c(Cc2cc(C)cc(C(C)(C)C)c2O)c1 -15.6% [at 2.29 µM], C[C@H]1CN(CCO)CCN1c1ccccc1 -18.4% [at 11.4 µM], Clc1ccc2c(NCCNC3CCCCC3)ccnc2c1 -10.2% [at 2.29 µM], C#C[C@@]1(OC(C)=O)CC[C@@H]2[C@@H]3CCC4=C[C@@H](OC(C)=O)CC[C@H]4[C@H]3CC[C@]21C -7.62% [at 25.6 µM], CN1CCC[C@@H](CC2c3ccccc3Sc3ccccc32)C1 -4.29% [at 25.6 µM], CC(=NC1CCCCC1)c1ccccc1O -14.9% [at 11.4 µM]
